CYP2C9 act = CYP2C9 (human) activation; recombinant CYP2C9, luciferin-H conversion, luminescence; stronger effect = higher value; factor 1 = untreated enzyme, 0 = blocked; activation factor at 5 µM; 96,000 compounds, 1.4% hits; AID 1024;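 active = activation factor of 2 or more for CYP2C9 at a 5 µM dose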
CYP2C9 inhib = inhibitors of human CYP2C9 | P11712 | CYP2C9 Supersomes, luciferin-H conversion, luminescence | inhibition, % at 5 µM | 96,000 compounds, 20% hits | AID 777;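 active = blocking of liver enzyme CYP2C9 beyond about 50% at 5 µM, limit read from the data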
CYP2C19 inhib = inhibitors of human CYP2C19; P33261; CYP2C19 Supersomes, luciferin-H EGE luminescence, 30 min; inhibition, % at 5 µM; 96,000 compounds, 21% hits; AID 778;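 active = CYP2C19 inhibition above a set limit at 5 µM in the primary screen, cut at about 50% in these data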
Target sequence (P33261 whole entry, looked up): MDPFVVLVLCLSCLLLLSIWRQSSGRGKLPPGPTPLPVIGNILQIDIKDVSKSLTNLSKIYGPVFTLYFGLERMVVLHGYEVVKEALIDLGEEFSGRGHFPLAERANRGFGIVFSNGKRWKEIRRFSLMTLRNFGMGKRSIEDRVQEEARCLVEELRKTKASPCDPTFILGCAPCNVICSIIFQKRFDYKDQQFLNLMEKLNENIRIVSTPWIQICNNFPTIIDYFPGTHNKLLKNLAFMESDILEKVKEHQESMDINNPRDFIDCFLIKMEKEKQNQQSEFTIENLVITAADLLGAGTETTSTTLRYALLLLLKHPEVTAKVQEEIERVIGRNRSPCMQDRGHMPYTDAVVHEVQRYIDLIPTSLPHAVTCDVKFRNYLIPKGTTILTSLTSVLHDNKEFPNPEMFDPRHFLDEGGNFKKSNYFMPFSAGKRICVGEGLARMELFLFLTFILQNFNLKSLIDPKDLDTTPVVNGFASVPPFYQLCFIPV
CYP2C19 activ = cytochrome P450 2C19 (human) activation; recombinant CYP2C19, luciferin-H EGE luminescence; stronger effect = higher value; 0 = fully inhibited enzyme, 1 = untreated enzyme; P33261; AID 1025; activation factor at 5 µM; 96,000 tested, under 10 active;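 active = activation factor of at least 2 at 5 µM in the primary screen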
PostGolgi ctrl = inhibits growth of the yeast control strain; AID 738; 98,000 compounds, 5% hits; inhibition, % at 10 µM; efflux-deficient yeast background strain, growth absorbance A615, 16 h
PostGolgi yeast = growth inhibition of a yeast mutant, post-Golgi transport screen; post-Golgi transport phenotypic cell assay; inhibition, % at 10 µM; 98,000 compounds, 0.9% hits; AID 739;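 also: yeast cells grown in 1536-well plates; yeast grown about 18 h at 30C before absorbance read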
Hits are given with their value; – = inactive; · = no result shown. A selection: hits, their analogues and other compounds. The true share with any hit is near 32%. Rule as the data show it, unless noted: active = inhibition above about 30%; inactive = the rest.

SMILES	CYP2C9 act	CYP2C9 inhib	CYP2C19 inhib	CYP2C19 activ	PostGolgi ctrl	PostGolgi yeast
CN(C)S(=O)(=O)Nc1ccc(Oc2ccccc2)cc1	–	85	95	–	–	–
CNC(=O)CC12CC3CC(CC(C3)C1)C2	–	–	–	–	–	–
CN(C)c1ccc(CN(C)C2CCCCC2)cc1	–	–	93	–	–	–
O=C(/C=C/c1cccc(Cl)c1)Nc1ccncc1	–	98.7	99.0	–	–	–
Cc1ccc(CC(NC(=O)c2ccccc2)C(=O)NCC(=O)O)cc1 (centres undefined)	–	–	–	–	–	–
COc1ccc(Nc2nccc(OC)c2C#N)cc1	–	–	–	–	–	–
COc1ccc(-c2nnc(SCC(=O)NC(C)c3ccccc3)o2)cc1OC (centres undefined)	–	–	62	–	–	–
CCOP(=O)(c1ccc(N(C)C)cc1)C(O)c1ccccc1OC (centres undefined)	–	–	–	–	–	–
COC(=O)c1ccc(C(=O)Nc2cc(Cl)ccc2Cl)cc1NC(=O)c1ccc(N(C)C)cc1	–	–	–	–	–	–
O=C(NCc1cccnc1)c1cccc(F)c1	–	–	–	–	–	–
Cc1ccc(N2C(=O)N(CC(=O)N3CCCc4ccccc43)C(=O)C2C)cc1 (centres undefined)	–	–	–	–	–	–
COc1ccc(S(=O)(=O)/N=C2/NC(=O)/C(=C\c3cc(OC)c(OC)cc3[N+](=O)[O-])S2)cc1	–	99.8	–	–	–	–
COc1ccc(-n2nnnc2/C=C\Nc2ccccc2C(=O)c2ccccc2)cc1	–	–	51	–	–	–
CCOc1ccccc1Oc1coc2cc(O)ccc2c1=O	3.1	–	–	–	–	–
Cn1cccc1C(=O)NC(=O)COC(=O)c1ccc(O)cc1	4.1	–	–	–	–	–
O=C(CN1CCN(c2ccc(F)cc2)CC1)N1CCOCC1	–	–	–	–	–	–
C/C(=N\NC(=O)c1[nH]c2c([N+](=O)[O-])cc(C)cc2c1-c1ccccc1)c1cccnc1	–	–	62	–	–	–
CC(C)CCn1nnnc1C(c1ccc(N(C)C)cc1)N1CCN(C(=O)c2ccco2)CC1 (centres undefined)	–	66	90	–	–	–
CC1=N/C(=C/c2ccc([N+](=O)[O-])cc2)C(=O)N1c1ccc(Cl)cc1Cl	–	–	–	–	–	–
Cc1c(C(=O)/C=C/c2cccs2)oc2ccc(F)cc12	–	–	–	–	–	–
CC1=C(C(=O)Nc2cccnc2)C(c2ccc(C(C)C)cc2)n2ncnc2N1 (centres undefined)	·	·	·	·	–	–
CCOc1ncccc1C(=O)N1CCN(Cc2ccc3c(c2)OCO3)CC1	–	55	82	–	–	–
CC(C)CC(NC(N)=O)C(=O)OCC(=O)NC(=O)NC1CCCC1 (centres undefined)	–	–	57	–	–	–
CN1C(=O)c2c(sc3c2CCCC3)NC1c1ccccc1O (centres undefined)	–	87	74	–	–	–
CCCCNC(=O)CS(=O)Cc1nc(-c2cccc(C)c2)oc1C (centres undefined)	–	–	–	–	–	–
SMILES	CYP2C9 act	CYP2C9 inhib	CYP2C19 inhib	CYP2C19 activ	PostGolgi ctrl	PostGolgi yeast
C=CCOc1ccc2ccccc2c1CNc1ncn[nH]1	–	62	84	–	–	–
Cn1c(CS(=O)Cc2c(Cl)cccc2Cl)nnc1SCc1c(Cl)cccc1Cl (centres undefined)	–	–	55	–	–	–
Cc1cc(C)nc(NS(=O)(=O)c2ccc(NC(=O)CCN3C(=O)c4ccccc4C3=O)cc2)n1	–	–	–	–	–	–
COc1cccc(NS(=O)(=O)c2cc(C)ccc2OC)c1	–	52	69	–	–	–
CCOC(=O)N1CCC(NC(=O)c2cc3c(-c4ccc(OC)c(OC)c4)nn(C)c3s2)CC1	–	–	–	–	–	–
O=C(NC1CCCCC1)C(c1ccco1)N(Cc1ccco1)C(=O)c1ccco1 (centres undefined)	–	63	65	–	–	–
O=C(Nc1ccccc1)N1CCN(c2ccc(C(F)(F)F)cn2)CC1	–	–	–	–	–	–
CCOc1ccc(/C=N/n2c(SC)nnc(C(C)(C)C)c2=O)cc1	–	–	–	–	–	–
CCCCSCCCNC(=O)CS(=O)Cc1nc(-c2cccc(C)c2)oc1C (centres undefined)	–	78.2	84.7	–	–	–
COc1ccc(NC(=O)C2CCCO2)cc1OC (centres undefined)	–	–	–	–	–	–
CCOC(=O)Cc1csc(NC(=S)NC(=O)c2ccccc2C)n1	–	–	–	–	–	–
O=S1(=O)C=C(N2CCOCC2)c2ccccc21	–	–	–	–	–	–
